# Bioassay records deposited in PubChem BioAssay by several laboratories.
# ANO1 activ: TMEM16A chloride channel activators or potentiators, primary screen, cell-based, HTS; actives 0.3% (n = 340,000); Anoctamin-1 (Mus musculus), Q8BHY3; HEK293 TMEM16A/YFP-H148Q/I152L, iodide quench fluorescence; active compounds read low; B-score at 10 µM;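 active = fluorescence-ratio B-score plate-corrected deviation score at least 3 library SD below zero, with starting fluorescence score within 5 deviations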;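 note: channel opened by trigger with iodide after compound preincubation; score built on the fluorescence ratio of max minus min over baseline; more negative score means more quench and so TMEM16A activation or potentiation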
# ANO1 block: TMEM16A chloride channel inhibitors, primary screen, cell-based, HTS | actives 1.2% (n = 310,000) | normalized B-score (activity score, 25-100; higher = stronger inhibition) at 10 µM | HEK293 TMEM16A/YFP iodide influx fluorescence, ionomycin | Anoctamin-1 (Mus musculus), Q8BHY3;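 active = ratio plate-corrected score three or more library SD toward inhibition, starting fluorescence score within five deviations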;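 note: score derived from kinetic fluorescence span divided by baseline fluorescence per well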
# ABCB6 inh 2: ABCB6 transporter inhibitors, primary screen, K562-ABCB6 cells, flow cytometry, MLPCN library; K562-ABCB6 porphyrin accumulation, 1 h; active compounds read low; fluorescence ratio to DMSO, % at 10 µM; actives 0.19% (n = 360,000); AID 602162, 2011;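 active = fluorescence ratio to DMSO below 75%, the collection mean minus 3 SD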;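 note: signal is porphyrin accumulated inside mitochondria; 100% equals median channel fluorescence of DMSO control wells; lower ratio means ABCB6 inhibition with less porphyrin fluorescence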
# hiPSC survival: enhancers of single-cell hiPSC survival, primary screen, ATPlite luminescence; 100% = ROCK inhibitor wells, 0% = DMSO; survival enhancement, % at 20 µM; AID 602274, 2012; actives 0.044% (n = 360,000); in the data active = survival enhancement above about 18%;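 note: cells exposed to compounds for 16 hours before the ATP read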
# DAGLB inhibitor: DAGLB lipase inhibitors, primary screen, biochemical, fluorescence, HTS. actives 0.059% (n = 340,000). HEK293T DAGLB membrane lysate, EnzChek fluorogenic substrate. inhibition, % at 5.17 µM; in the data active = inhibition above about 34%;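 note: 0% = enzyme with vehicle and 100% = wells lacking enzyme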
# TMEM16A reconf: TMEM16A chloride channel inhibitors, confirmation, cell-based, re-confirmation. shares compounds with ANO1 block. HEK293 TMEM16A/YFP-H148Q, iodide quench fluorescence; ionomycin added to raise cell calcium. inhibition, % at 10 µM. actives 39% (n = 2,300). AID 652189, 2013;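 active = mean duplicate percent inhibition, scaled so buffer wells are 0 and the reference blocker 100, over three buffer SD above buffer mean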
# HEK293 Ca mobil: calcium mobilization in TMEM16A/YFP HEK293 cells, confirmation, counter-screen for TMEM16A inhibitor project; shares compounds with ANO1 block; Fluo4 calcium mobilization; calcium response (% of ionomycin), % at 10 µM; actives 2% (n = 2,300); AID 652231, 2013;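 active = duplicate-averaged calcium signal over 20% of the ionomycin maximum, relative to buffer baseline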;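 note: each well's signal is peak minus trough fluorescence divided by its pre-addition baseline; 0% = buffer wells and 100% = ionomycin wells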
# Parental YFP cnt: iodide YFP quench changes in parental YFP-HEK293, counter-screen for TMEM16A inhibitor project, cell-based; AID 652233, 2013; ionomycin; 2,300 tested, under 10 active; YFP ratio F(max-min)/F0 at 10 µM; shares compounds with ANO1 block;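 active = yellow fluorescent protein signal ratio exceeding the buffer control mean by over 5 SD of those controls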;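 note: ratio is mean of duplicate wells from kinetic YFP trace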
# ClC-1 rat inh: ClC-1 chloride channel inhibition, selectivity assay for TMEM16A inhibitor project, cell-based, voltage-dependent ClC-1; shares compounds with ANO1 block; CHO ClC-1-YFP, iodide influx fluorescence quench; iodide control reads 0, buffer control 100; ratio percent, % at 10 µM; 2,300 tested, under 10 active;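 active = duplicate-mean ratio percent above the mean of iodide-only control wells, which defines zero, plus 5 of their SD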;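 note: higher percent means stronger block of ClC-1 iodide influx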
# Starred values were filed as active, the others as inactive; i = inactive; · = no result given. Only some compounds are listed: those with a hit (about 1.5% of all), similar ones and a draw of the others.
SMILES,ANO1 activ,ANO1 block,ABCB6 inh 2,hiPSC survival,DAGLB inhibitor,TMEM16A reconf,HEK293 Ca mobil,Parental YFP cnt,ClC-1 rat inh
O=c1c2cc(Br)ccc2nc(-c2ccc(Cl)cc2)n1O,i,25*,102.0,-0.5,-3.0,39.0%*,110.0%*,-0.875,-5.5
CCOc1ccccc1NC(=O)C(NCCN(C)C)c1ccccc1 (stereo unspecified),i,i,100.0,-0.3,-1.3,·,·,·,·
COc1cc(CN(C)CC(=O)c2[nH]c(C)c(C(C)=O)c2C)ccc1OC(F)F,i,25*,97.0,1.8,-2.2,17.0%*,i,-0.991,-14.0
O=[N+]([O-])c1cc(C(F)(F)F)ccc1NCCc1c[nH]c2ccc(O)cc12,i,25*,97.0,-2.3,5.7,i,i,-1.04,-11.0
Cc1cccc(S(=O)(=O)N2CCN(Cc3ccc4c(c3)OCO4)CC2)c1,i,i,93.0,0.8,-6.6,·,·,·,·
c1coc(CNc2nc3nonc3nc2NCc2ccco2)c1,i,25*,91.0,-2.2,1.5,i,i,-0.89,-12.5
CCN(Cc1ccncc1)Cc1nc(-c2ccc(C(=O)OC)cc2)no1,i,i,96.0,1.3,-3.8,·,·,·,·
Cc1cccc(OCC(=O)NNc2c3ccccc3nc3ccccc23)c1,i,25*,96.0,3.6,6.2,i,i,-1.11,-4.5
CC(=O)c1ccc(N2CCN(S(=O)(=O)c3ccc4c(c3)CC(C)N4C(C)=O)CC2)cc1 (stereo unspecified),i,25*,97.0,1.9,-1.8,25.5%*,i,-1.1,-22.0
COCCCNC(=S)N1CCN(c2nc(-c3ccc(F)cc3)cs2)CC1,i,i,97.0,0.6,-5.2,·,·,·,·
O=C(CSC1=Nc2ccccc2C2CC=NN12)Nc1ccc2c(c1)OCO2 (stereo unspecified),i,·,99.0,-0.6,-6.2,·,·,·,·
O=[N+]([O-])c1cc(C(F)(F)F)ccc1NCCc1c[nH]c2ccccc12,i,i,91.0,3.3,1.7,·,·,·,·
Cc1ccc(-c2csc(NC(=O)CSc3nc(C)cs3)n2)cc1,i,25*,99.0,8.1,-19.6,i,i,-0.428,13.5
CC(=O)Nc1ccc(NC(=O)c2cc[n+]([O-])cc2)cc1,i,i,95.0,-0.2,1.5,·,·,·,·
Cc1ccc(S(=O)(=O)c2nnn3c2nc(N2CCN(c4ccccn4)CC2)c2ccccc23)cc1C,i,i,96.0,-0.2,2.0,·,·,·,·
COc1cc(NS(=O)(=O)c2ccc(N/C=C(\C#N)c3nc4cc(Cl)ccc4o3)cc2)nc(OC)n1,i,100*,55.0*,1.6,5.8,i,i,-0.97,-17.5
CCOc1cc(C(=O)Nc2cc(C)ccn2)cc(OCC)c1OCC,i,100*,102.0,0.2,-3.1,i,i,-1.39,-2.5
